Assay results: the supplement of paper PMC6555819

The sequences below were run on VDR:RXRa (NR concentration 270 nM, RXRa partner concentration 90 nM) (assay: PBM binding z-score (relative to random genomic background probes); higher = stronger binding; sequences stand for … in GC…GCGATTGACAGCGTAGAATGAAGG).
Description: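 Protein-binding microarray (Agilent 4x180K custom design, double-stranded 60-nt probes: 5' GC cap, 34-nt variable region, 24-nt constant primer region; full probe sequence given). Purified or IVT nuclear receptor:RXRα heterodimers (3:1 NR:RXRα, mostly 270:90 nM) or homodimers were incubated for 1 h in PBS with 2% milk and no ligand, then detected with Alexa488 antibodies. Fluorescence from o1-orientation probes (~5 replicates averaged) was converted to z-scores against 500 random hg19 background probes. Variable regions are seed direct-repeat (DR0–DR5) sites, all their single-nucleotide variants and half-site ablations.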

Row | Sequence | PBM binding z-score
1 | GCTAGTTGATCAGTAAAAGGTCACACACCGGTCG | 3.87
2 | TTACCAAGGTGAAAGGACGTTGATGCACGCCTTG | 0.0674
3 | TCATACAGGTAAAAGGTGAAAGTCGGTGTGGTAA | 1.64
4 | TCTTGTAGATCAACAGGTGGTTAAGAAAGATCGA | 0.266
5 | CGTCCAAGGTCCGCAGGTCAGTGAAAGCGACGTG | -0.111
6 | CAAACTAAGTCACCGGAAGGTCAAAGTCCGCATG | 3.59
7 | CCTATTGGGCCAAAGGTCATTGATTCCAATGCTC | 4.66
8 | TCAGACAGGTGAAGGTAACGCAGGTACGCAGTCG | 0.637
9 | TAGCCTAGGTCATTCAGGGGCCAGTCTAGAAAGC | 2.76
10 | AGAATGAGGTTATTAATATCAGGGAATTGCGGTC | 1.27
11 | TGTTGTAGATCAAGCAGGTTAAGAAAGCCTGAGT | 0.0987
12 | ATCTCTAGGTAAAAGTTCAGTGAGTCCCGAGGAT | 2.09
13 | TAGCCTAGATCATTGGGCCAGTATAGTACGCATC | -0.685
14 | AGCATGAGGTTATACGTAGATCAGGGAAGAAAGT | 1.44
15 | TCTTGTAGCTCAAAGGTTAAGAAAGCCGAAGCCT | 0.581
16 | TCTGCTAGGTCAGTTGGTCAGGTAACGAGCTGCC | -0.0561
17 | TCTATTAGTTGATTAGGGCAACTGAAACAGCGGA | 0.717
18 | TCTATTAGTTGATTAGGCCAACCGAAACAGCGGA | 0.618
19 | CCGACTGGGCCACGAAAGGTCATTGATTCAGTGA | 4.05
20 | TCTGCTAGGTCAATGATGGTCAGCTAATCTGCTA | 1.32

Row | Sequence | PBM binding z-score
21 | ATCGCAAGGTCGACGAGGTGAGTATACACCGTTT | 4.11
22 | CCTAGTTGGTCAAGGTCACCCACGCTATAGGTAC | 4
23 | CCTGCTAGGTCAACGGTCAGCTAAAGCAGCTCGC | 1.58
24 | TAGCCTAGGTCATGCAGGCCAGTATAGTGTCGGC | 3.25
25 | TCATATAGGTAAAAGGTGAATGTCGGTGTGGTAA | 1.44
26 | ATTTACGGGTCAACGAGGTTATAGCACGCGTATA | 8.05
27 | TAGCCTAGGTCAGATGGGGCCAGTATACGCTATA | 2.69
28 | TCGGCTAGGTCAGTTGGTCAGCTAACGAGCTGCC | 0.16
29 | AGAACTAGGGCAATGAGTTGATAGCACGGGTGGC | 3.17
30 | TCTTGTAGATCAGAAGGTTAAGAAAGCTGGCCAA | 0.671
31 | TCTAGCAGGCCAGAGGGTCACTCAAGAGGTACGG | 1.28
32 | CTGAGTAGGTTATGGGGCATTCAGGCAACGGTGA | 0.0973
33 | ACTAGCAGGCCAGGTTTGGGTCACTCAAACAAAG | 0.437
34 | TCTAGTTGGTCACGGAGGTCACACACGACGGGTA | 5.62
35 | AGAACGAGTGCAATGAGTTGATAGCACGGGTGGC | 4.09
36 | GGAACGAGAGCATTCGAGTTGATAGCATGGCGAT | -0.115
37 | TCTAGTAGATCAGCAGGTTAAGAAAGCTGGCCAA | 0.524
38 | ACTATTAGTTGAGACGTGGGCAACCGATAGGTTG | -0.5
39 | AGAACGAGGGCAACGAGTTGATAGCACGGGTGGC | 5.16
40 | AGAATGAGGTAATACGTAGATCAGGGAAGAAAGT | -0.148
